Results published in PubChem BioAssay (NCATS).
“And” between values parts separate entries of the source, which are not always exact repeats. Equal entries are not always repeated. Inconclusive results are not listed. The source made the active and inactive calls. Unless noted, calls come from the whole dose curve; as a rule, active = well fitted curve in the direction sought with a large enough effect; inconclusive = small, poorly fitted or top-dose-only effect, or another doubt; inactive = no such curve, though single readings can be large; an effect the other way counts as inactive or inconclusive.

Legend:
[1] = Cell Viability - SK-N-SH (AID 435; calls by dose curve;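 note: potency is the fitted concentration of half-maximal effect; compound exposure lasted 40 h at 37 °C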); settings: SK-N-SH neuroblastoma cell viability qHTS
Outline: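 Cells seeded at 1500 per well and incubated 5 hr at 37 °C. Compound added, then 40 hr at 37 °C. CellTiter-Glo added, 20 min at room temperature, luminescence read.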

[2] = Cell Viability - HUV-EC-C (AID 542); settings: HUV-EC-C endothelial cell viability, qHTS; series mostly up to 92.2 µM;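 note: cells exposed to compound for 40 hours; % is set by controls: 0 for no effect and ±100 for the full control effect; nearly all actives have a fitted effect of over 35% in size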
Outline: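 CellTiter-Glo luminescence measured ATP loss in HUV-EC-C cells (1000/well) after 40 hr compound exposure at 37 °C, in complete culture medium. Concentration-response data were Hill-fitted to give AC50.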

[3] = Cellular Toxicity (caspase-3) Mesangial (AID 660); settings: mesangial cells, normalized: DMSO 0%, 100 µM tamoxifen 100%; series mostly up to 91.7 µM;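 note: combined caspase 3 and 7 activity read by Caspase-Glo luminescence; cells exposed to compound for 16 h before the caspase read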
Outline: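 Caspase 3/7 activation measured by Caspase-Glo 3/7 luminescence (20 min, room temperature) following 16 h exposure of mesangial cells (1000/well); AC50 from Hill-equation fit, normalized to DMSO and 100 uM tamoxifen.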

[4] = Cellular Toxicity (caspase-3) H-4-II-E (AID 663); settings: H-4-II-E rat hepatoma; Potency: caspase-3 activation; series mostly up to 92.2 µM;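 note: cells exposed to compound for 16 hr before readout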
Outline: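 H-4-II-E rat hepatoma, 1500 cells/well, 5 hr settle at 37 °C; compound 16 hr, 37 °C, complete medium; Caspase-Glo 3/7, 20 min RT; luminescence. DMSO = 0%, 100 uM tamoxifen = 100%; Hill-equation AC50.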

[5] = Cellular Toxicity (caspase-3) NIH 3T3 (AID 666); settings: NIH 3T3 caspase-3 activation, apoptosis/toxicity; series mostly up to 92.2 µM;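 note: caspase signal read after 16 h compound exposure; 0% = DMSO basal and 100% = 100 µM tamoxifen stimulation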
Outline: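 Caspase-Glo 3/7 luminescence reported caspase activation in 1000 NIH 3T3 cells/well after 16 h compound exposure at 37 C. DMSO set basal and 100 uM tamoxifen set 100% stimulation; concentration-response modeled with the Hill equation for AC50.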

[6] = Cellular Toxicity (caspase-3) Renal Proximal Tubule (AID 667); settings: renal proximal tubule cells; series mostly up to 91.7 µM;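 note: cells exposed to compound for 16 hours at 37 °C before detection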
Outline: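 In qHTS format, rat primary proximal tubule cells seeded at 1000 per well are exposed to compounds for 16 hours at 37 °C. An increase in Caspase-Glo 3/7 luminescence indicates caspase activation.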

[7] = Cell Viability - LYMP2-013 (AID 970); settings: LYMP2-013 lymphoblastoid cells viability; series mostly up to 92.2 µM;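 note: 0% = DMSO only and full inhibition = tetraoctylammonium bromide control; nearly all actives have a fitted effect of over 55% in size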
Outline: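 qHTS cytotoxicity: ATP-dependent luminescence (CellTiter-Glo, 30 min room temperature) read after 24 h compound exposure at 37 C of 2500 LYMP2-013 lymphoblastoid cells per well. Concentration-response fitted with Hill equation to give AC50.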

[8] = Cell Viability - LYMP2-021 (AID 974); settings: LYMP2-021 lymphoblastoid cells viability; series mostly up to 92.2 µM; note: % is set by controls: 0 for no effect and ±100 for the full control effect; nearly all actives have a fitted effect of over 55% in size
Outline: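 AC50 values come from Hill-equation fits to CellTiter-Glo luminescence (ATP content), read after 24 hour compound exposure at 37 C of 2500 LYMP2-021 lymphoblastoid cells/well; tetraoctylammonium bromide as positive control.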

[9] = Cell Viability - LYMP2-002 (AID 977); settings: LYMP2-002 lymphoblastoid cell viability, qHTS; series mostly up to 92.2 µM;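 note: plate controls were DMSO only for no effect and 92 µM tetraoctylammonium bromide for full effect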
Outline: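 Human lymphoblastoid cells, 2500/well, complete medium; 5 h 37 C settle; compound 24 h 37 C; CellTiter-Glo, 30 min RT; luminescence. Decrease in ATP = cytotoxicity; AC50 via Hill equation.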

[10] = Cell Viability - LYMP2-006 (AID 978); settings: LYMP2-006 lymphoblastoid cell viability, qHTS; series mostly up to 92.2 µM; note: % is set by controls: 0 for no effect and ±100 for the full control effect; nearly all actives have a fitted effect of over 60% in size
Outline: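 Concentration-dependent loss of intracellular ATP in a human lymphoblastoid line after 24 hr treatment at 37 C was measured by CellTiter-Glo luminescence, with AC50 values obtained from standard Hill-equation modelling.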

[11] = Cell Viability - LYMP2-022 (AID 987); settings: LYMP2-022 lymphoblastoid cell viability; series mostly up to 92.2 µM;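 note: 0% = DMSO alone and full effect = tetraoctylammonium bromide at 92 µM; nearly all actives have a fitted effect of over 55% in size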
Outline: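 Cytotoxicity read as decreased cellular ATP (CellTiter-Glo luminescence, 30 min room temperature) after 24 hours compound exposure of 2500 lymphoblastoid LYMP2-022 cells/well at 37 C. Concentration-response data fitted with standard Hill equation for AC50.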

[12] = Cell Viability - LYMP2-024 (AID 988); settings: LYMP2-024 lymphoblastoid cell viability; series mostly up to 92.2 µM;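 note: plate controls were DMSO only for no effect and 92 µM tetraoctylammonium bromide for full effect; nearly all actives have a fitted effect of over 60% in size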
Outline: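 Cytotoxicity was taken as a decrease in ATP (CellTiter-Glo luminescence) after 24 hr compound exposure at 37 C of LYMP2-024 lymphoblastoid cells, 2500 cells/well. Concentration-response data were fitted to the Hill equation to give AC50.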

[13] = target: Retinoic acid receptor RXR-alpha (Homo sapiens) (UniProt P19793); experiment: qHTS assay for small molecule antagonists of retinoid X receptor alpha signaling (AID 588546; active = well fitted inhibition curve with a large enough effect in the signal ratio, with a control signal flat, not every such curve was filed as active; the % refers to the signal ratio;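 note: cells stimulated with 9-cis-retinoic acid as agonist; % is set by controls: 0 for no effect and ±100 for the full control effect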); settings: HEK293T RXRa-UAS-bla, beta-lactamase ratio, antagonist mode
Outline: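 Beta-lactamase reporter inhibition, read as CCF4 fluorescence ratio (ex 405, em 460/530 nm) after 2 h at RT. HEK293T UAS-bla cells, 2500/well, were stimulated with 9-cis-RA at 500 or 100 nM final alongside test compound for 18 h at 37 C.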

[14] = qHTS assay for small molecule agonists of the antioxidant response element (ARE) signaling pathway measured by Nrf2-dependant transcriptional activity (AID 720636; active = well fitted curve in the direction sought with a large enough effect in the repeat runs; an effect the other way counts as inactive or inconclusive;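 note: HepG2 cells with an ARE-driven luciferase reporter; % of control where 0% means no effect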); settings: ARE-luc HepG2, Nrf2 luciferase reporter, 16 h; series mostly up to 92.4 µM
Outline: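 In HepG2 cells engineered with an Nrf2-responsive luciferase gene, ARE induction was quantified as luminescence after 16 hr compound treatment at 37 C.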

[15] = qHTS assay for cell viability of the p53RE-bla HCT-116 cell line (AID 743292); settings: p53RE-bla HCT-116 viability, ATP luminescence, 16 h; series mostly up to 95 µM; note: % is set by controls: 0 for no effect and ±100 for the full control effect; nearly all actives have a fitted effect of over 55% in size
Outline: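 Intracellular ATP of p53RE-bla HCT-116 cells measured by luciferase luminescence following 16 h compound incubation at 37 C; DMSO-only wells served as vehicle controls.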

[16] = MultiTox-Fluor Cytotoxicity Assay - LYMP1-001 - Live Cells (AID 947); settings: LYMP1-001 lymphoblastoid cells, live-cell protease fluorescence viability; series mostly up to 92.2 µM;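 note: 0% = DMSO only and full inhibition = tetraoctylammonium bromide control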
[17] = Cell Viability - LYMP2-009 (AID 968); settings: LYMP2-009 lymphoblastoid cell viability; series mostly up to 92.2 µM
[18] = Cell Viability - LYMP2-011 (AID 969); settings: LYMP2-011 lymphoblastoid cells viability; series mostly up to 92.2 µM;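 note: 0% = DMSO only and full inhibition = 92 µM tetraoctylammonium bromide; nearly all actives have a fitted effect of over 60% in size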
Outline: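 Cytotoxicity qHTS with ATP content as read-out: lymphoblastoid cells (2500/well) exposed to compound for 24 h at 37 C, then luciferase luminescence measured. Concentration-response data fitted with the standard Hill equation to give AC50.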

[19] = Cell Viability - LYMP2-015 (AID 971); settings: LYMP2-015 lymphoblastoid cell viability; series mostly up to 92.2 µM
Outline: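 Cytotoxicity readout: decrease in intracellular ATP (CellTiter-Glo luminescence) in 2500 LYMP2-015 lymphoblastoid cells/well after 24 h compound exposure at 37 C. Concentration-response data fitted with the standard Hill equation to give AC50.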

[20] = Cellular Toxicity (caspase-3) N2a (AID 665); settings: N2a cells, luminescence, normalized: DMSO 0%, 10 µM staurosporine 100%; series mostly up to 92.2 µM;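 note: compound exposure lasted 16 h at 37 °C before readout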
Outline: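 Caspase-3/7 activation measured as luminescence from Caspase-Glo reagent (1 h, room temperature) after 16 h compound exposure of mouse N2a cells. AC50 values from Hill-equation concentration-response, scaled between DMSO and 10 uM staurosporine.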

Sequence of Retinoic acid receptor RXR-alpha (Homo sapiens) (P19793 whole entry, looked up): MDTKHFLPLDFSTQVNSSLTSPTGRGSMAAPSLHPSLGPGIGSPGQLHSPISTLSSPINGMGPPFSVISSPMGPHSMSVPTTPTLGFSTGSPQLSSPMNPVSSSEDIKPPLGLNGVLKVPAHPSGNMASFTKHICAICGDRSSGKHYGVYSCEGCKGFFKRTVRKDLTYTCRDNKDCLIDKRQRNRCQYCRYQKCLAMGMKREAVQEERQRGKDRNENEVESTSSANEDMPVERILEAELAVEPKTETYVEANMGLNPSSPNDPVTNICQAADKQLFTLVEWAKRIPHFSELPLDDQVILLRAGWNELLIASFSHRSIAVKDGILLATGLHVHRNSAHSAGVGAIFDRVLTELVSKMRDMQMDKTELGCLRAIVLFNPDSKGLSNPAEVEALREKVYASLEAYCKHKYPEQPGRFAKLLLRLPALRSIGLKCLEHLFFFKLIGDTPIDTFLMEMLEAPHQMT

S=c1[nH]c2ccccc2[nH]1
inactive: Potency [1] > 92 µM | Potency [2] | outcome [3] | Potency [4] | Potency [5] | outcome [6] | Potency [7] | Potency [8] | Potency [9] | Potency [10] | Potency [11] | Potency [12] | max response [13] 5.37% | Potency [14] | Potency [15]

CC(C)(Cl)[N+](=O)[O-]
inactive: Potency [1] > 92 µM | outcome [3] | Potency [4] | Potency [5] | outcome [6] | outcome [16] | Potency [17] | Potency [18] | Potency [7] | Potency [19] | Potency [9] | Potency [10] | Potency [11] | max response [13] 5.8% | Potency [14] | Potency [15]

C=C(Cl)CCl
inactive: Potency [1] > 92 µM | Potency [2] | outcome [3] | Potency [4] | outcome [20] | Potency [5] | outcome [6] | outcome [16] | Potency [18] | Potency [7] | Potency [19] | Potency [8] | Potency [9] | Potency [10] | Potency [11] | Potency [12] | max response [13] -0.897% | Potency [14] | Potency [15]

ClC(Cl)c1ccccc1
inactive: Potency [1] > 92 µM | Potency [2] | outcome [3] | Potency [4] | outcome [20] | Potency [5] | outcome [16] | Potency [17] | Potency [18] | Potency [7] | Potency [8] | Potency [9] | Potency [10] | Potency [11] | max response [13] 0.971% | Potency [14] | Potency [15]

CC(C)[C@]12CC(=O)[C@H](C)[C@H]1C2
inactive: Potency [1] > 92 µM | Potency [2] | Potency [4] | Potency [5] | outcome [6] | outcome [16] | Potency [17] | Potency [7] | Potency [19] | Potency [8] | Potency [9] | Potency [10] | Potency [11] | Potency [12] | max response [13] 7% and 0.913% | Potency [14] | Potency [15]

N#CCCCCC#N
inactive: Potency [1] > 92 µM | outcome [3] | Potency [4] | outcome [20] | Potency [5] | outcome [6] | outcome [16] | Potency [17] | Potency [18] | Potency [7] | Potency [19] | Potency [9] | Potency [11] | Potency [12] | max response [13] 12.5% | Potency [15]

COc1ccccc1N
inactive: Potency [1] > 92 µM | Potency [2] | Potency [4] | outcome [20] | Potency [5] | outcome [6] | outcome [16] | Potency [18] | Potency [7] | Potency [19] | Potency [8] | Potency [10] | Potency [11] | Potency [12] | Potency [15]

c1ccc(OCC2CO2)cc1 (stereo not drawn)
inactive: Potency [1] > 92 µM | Potency [2] | outcome [3] | Potency [4] | outcome [20] | Potency [5] | outcome [6] | Potency [17] | Potency [18] | Potency [7] | Potency [19] | Potency [8] | Potency [9] | Potency [10] | Potency [11] | Potency [12] | max response [13] -20.9% | Potency [14] | Potency [15]

OCCBr
inactive: Potency [1] > 92 µM | Potency [2] | outcome [3] | Potency [4] | outcome [20] | Potency [5] | outcome [6] | Potency [17] | Potency [18] | Potency [7] | Potency [19] | Potency [8] | Potency [9] | Potency [10] | Potency [12] | Potency [14] | Potency [15]

CC[N+](=O)[O-]
inactive: Potency [1] > 92 µM | outcome [3] | Potency [4] | outcome [20] | Potency [5] | outcome [6] | outcome [16] | Potency [17] | Potency [18] | Potency [7] | Potency [19] | Potency [9] | Potency [10] | Potency [11] | Potency [12] | max response [13] 5.74% | Potency [14] | Potency [15]

OCC(Cl)CCl (stereo not drawn)
inactive: Potency [1] > 92 µM | Potency [2] | outcome [3] | Potency [4] | outcome [20] | Potency [5] | outcome [16] | Potency [17] | Potency [7] | Potency [19] | Potency [9] | Potency [10] | Potency [11] | Potency [12] | Potency [14] | Potency [15]

COC(=O)Nc1cccc(OC(=O)Nc2cccc(C)c2)c1
inactive: Potency [1] > 92 µM | Potency [2] | Potency [4] | Potency [5] | outcome [6] | outcome [16] | Potency [17] | Potency [18] | Potency [7] | Potency [19] | Potency [8] | Potency [9] | Potency [11]

C=CC(=O)OCC(CC)CCCC (stereo not drawn)
inactive: Potency [1] > 92 µM | Potency [2] | Potency [4] | outcome [20] | Potency [5] | outcome [6] | outcome [16] | Potency [17] | Potency [18] | Potency [7] | Potency [9] | Potency [11] | Potency [12] | max response [13] 4.48% and -16.9% | Potency [15]
